{"source": "the OligoGym collection", "data": [{"biological_target": "DEXI", "assay": "pooled miR-30 sensor sort-seq; sequence = guide strand", "conditions": "shRNA", "values": [{"sequence": "TTCCTGTAAACATCCATCGCAG", "sensor-assay potency score (higher = more potent)": -0.501}, {"sequence": "AATCTCTCTTCCACTCTCCTGG", "sensor-assay potency score (higher = more potent)": -0.0495}, {"sequence": "TCAAAGACGTCGAGCTCCGAGT", "sensor-assay potency score (higher = more potent)": -0.796}, {"sequence": "ATGTACTCCATGAGGAAGGCGT", "sensor-assay potency score (higher = more potent)": -1.19}]}, {"biological_target": "DGKE", "assay": "pooled miR-30 sensor sort-seq; sequence = guide strand", "conditions": "shRNA", "values": [{"sequence": "TTGCACTAAACAATCTTTGGTT", "sensor-assay potency score (higher = more potent)": 0.42}, {"sequence": "TTTGTTACTTGAACTTTCCATC", "sensor-assay potency score (higher = more potent)": -0.49}, {"sequence": "TTCTTGAGCATAATCTCCTTGC", "sensor-assay potency score (higher = more potent)": -0.369}, {"sequence": "TTAATTTGATCTTTCCACCCAC", "sensor-assay potency score (higher = more potent)": 0.385}, {"sequence": "TTTTGGATGAACATGTATCTAC", "sensor-assay potency score (higher = more potent)": -0.088}, {"sequence": "TTGAACTTTCCATCGATCTAGT", "sensor-assay potency score (higher = more potent)": 0.305}, {"sequence": "TTTAATTCCATCTGCTTCCATT", "sensor-assay potency score (higher = more potent)": -0.836}, {"sequence": "TGAACATGTATCTACTTGCGTG", "sensor-assay potency score (higher = more potent)": -0.503}, {"sequence": "TTACTTGAACTTTCCATCGATC", "sensor-assay potency score (higher = more potent)": -0.458}, {"sequence": "TTGACAGCCACACTGCTGCTTG", "sensor-assay potency score (higher = more potent)": 0.0149}, {"sequence": "TTTGACAGTAATCATTTCCTTT", "sensor-assay potency score (higher = more potent)": -0.513}]}, {"biological_target": "DGKH", "assay": "pooled miR-30 sensor sort-seq; sequence = guide strand", "conditions": "shRNA", "values": [{"sequence": "TACAGTTTCACATAGCGTCTTG", "sensor-assay potency score (higher = more potent)": -0.34}, {"sequence": "TAAATCAAACACCTGAGCCGGA", "sensor-assay potency score (higher = more potent)": 0.112}, {"sequence": "TTCATCTTCTATAATGTCCTTC", "sensor-assay potency score (higher = more potent)": 0.785}, {"sequence": "TTTCTTTAAACTATTTGCCCGC", "sensor-assay potency score (higher = more potent)": -0.524}, {"sequence": "TGAACTTGTCTTCTGCTTCTGA", "sensor-assay potency score (higher = more potent)": 0.759}, {"sequence": "TATGTCATTATACTCCACCTGT", "sensor-assay potency score (higher = more potent)": -0.182}, {"sequence": "TTGTTGATAATCGAACTCCCAG", "sensor-assay potency score (higher = more potent)": -0.448}, {"sequence": "TAGAGGACTAACACAGAACGAA", "sensor-assay potency score (higher = more potent)": -0.365}, {"sequence": "TTTACCAGAATCACACTTCTGC", "sensor-assay potency score (higher = more potent)": 0.827}, {"sequence": "TAACATTTTGTTGATAATCGAA", "sensor-assay potency score (higher = more potent)": -0.475}, {"sequence": "TTGAATTTACACACTTCGCAGG", "sensor-assay potency score (higher = more potent)": -0.529}, {"sequence": "TTGCTCTACAGAAACCATCGGA", "sensor-assay potency score (higher = more potent)": 0.0953}]}, {"biological_target": "DHCR7", "assay": "pooled miR-30 sensor sort-seq; sequence = guide strand", "conditions": "shRNA", "values": [{"sequence": "TTGCCTGTGAATTTGCAGTCTC", "sensor-assay potency score (higher = more potent)": -0.449}, {"sequence": "TTGTAAAAGAAATTGCCTGTGA", "sensor-assay potency score (higher = more potent)": 0.127}, {"sequence": "TGATACTTGTTCACAACCCCTG", "sensor-assay potency score (higher = more potent)": -0.124}, {"sequence": "TCAATGGTCTTCAGGTACCAGG", "sensor-assay potency score (higher = more potent)": -1.35}, {"sequence": "TTGACCATGGCGAAGGTGGAGA", "sensor-assay potency score (higher = more potent)": -0.859}, {"sequence": "TAGGAAGATGACGCTCGCCAGT", "sensor-assay potency score (higher = more potent)": -1.46}, {"sequence": "TTGGCTTTGGGAATGTTGGGTT", "sensor-assay potency score (higher = more potent)": 0.501}, {"sequence": "TATAGGTGGAGTCTTGGCCCAG", "sensor-assay potency score (higher = more potent)": -1.1}, {"sequence": "TAGATGATGTAGAAGTAGGGCA", "sensor-assay potency score (higher = more potent)": 0.47}, {"sequence": "TTGCAGTCTCTGGCGCTGGTGG", "sensor-assay potency score (higher = more potent)": -0.837}, {"sequence": "TTGAAGAACAGCTTGAAGTCAA", "sensor-assay potency score (higher = more potent)": 0.748}, {"sequence": "TTAAACTCGATGCCCATCATGT", "sensor-assay potency score (higher = more potent)": -0.575}, {"sequence": "TTGTCGAAGATGATGGTGGGCG", "sensor-assay potency score (higher = more potent)": -0.346}]}]}
